Source: PubChem BioAssay (National Center for Advancing Translational Sciences (NCATS))
Most compounds without a hit are left out; they make up all but 18% or so of the library.
HepG2 viability – kills HepG2 cells in TGF-b inhibitor counter-screen. HepG2 CAGA-GFP viability, ATP luminescence, 18 h. 410,000 compounds, 0.76% hits. Potency, µM (doses to about 46.1 µM), for inactives: top-dose activity change, negative = cytotoxicity, usual class: cytotoxic; also: potency is read from the fitted curve at half-maximal effect
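HepG2 CAGA-GFP cells (1000/well, DMEM with 1% FBS) received compound, then TGF-beta at 500 pg/mL final, and were incubated 18 hours at 37 degrees C. Viability was read by CellTiter-Glo luminescence. Media-only wells were set as complete cell-killing and DMSO as no toxicity.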
IL1B secr inh – inflammasome signaling inhibition, IL-1 beta readout | THP-1 LPS/ATP IL-1B secretion, AlphaLISA, 16 h; hits give low values | activity change, % at 57.5 µM | 360,000 compounds, 4.7% hits | AID 743279; in the data active = activity change below about -50%; inconclusive = mostly about -30% to -49%; also: % is scaled to controls: 0 for no effect and ±100 for the full control effect
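Secreted IL-1B measured by AlphaLISA bead assay after 16 h compound exposure of THP-1 cells; compounds (final up to 57.5 uM) added 1 h before LPS (250 ng/mL) and ATP (1.25 mM) stimulation; lower signal means less secretion.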
DT40 TDP1 no CPT – qHTS for Inhibitors of human tyrosyl-DNA phosphodiesterase 1 (TDP1): qHTS in cells in absence of CPT; DT40 Tdp1-/- hTDP1 cells, no CPT, ATP luminescence, 48 h; AID 686978, 2013; 420,000 compounds, 15% hits; Potency, µM (highest dose often 46.2 µM), inactives show at the top dose activity change, negative = growth inhibition, actives largely listed as inhibitors; also: potency is read from the fitted curve at half-maximal effect; % is scaled to controls: 0 for no effect and ±100 for the full control effect; nearly all actives have a fitted effect of over 55% in size
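Cells were dispensed at 400 per well, compounds added by pin tool, plates incubated ≥48 hr at 37 °C, then CellTiter-Glo added for 30 min at room temperature before luminescence reading. Line: DT40 Tdp1-/- complemented with hTDP1; camptothecin omitted.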
TGFb SMAD3 inh – TGF-b pathway inhibition. 410,000 compounds, 1.2% hits. HepG2 CAGA-GFP TGF-b/SMAD3 reporter, GFP fluorescence, 18 h; TGF-beta stimulated, 500 pg/mL final. AID 588855. Potency, µM (titrated, usually from 46.1 µM), for inactives: top-dose activity, negative = inhibition, usual class: inhibitors; also: potency is read from the fitted curve at half-maximal effect; % is scaled to controls: 0 for no effect and ±100 for the full control effect; nearly all actives have a fitted effect of over 65% in size
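HEPG2 CAGA-GFP reporter cells (1000/well, DMEM with 1% FBS) received compounds, then recombinant TGF-beta at 500 pg/mL final for 18 hours at 37 degrees C. Per-cell GFP summed per well was normalised to unstimulated and stimulated DMSO controls before curve fitting.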
TDP1 block – blocks human tyrosyl-DNA phosphodiesterase 1; recombinant TDP1, AlphaScreen DNA substrate cleavage; AID 485290; 350,000 compounds, 0.28% hits; Potency, µM (highest dose often 130 µM), for the others: at the highest dose activity change, negative = inhibition, most hits filed as inhibitors; Q9NUW8; also: potency is read from the fitted curve at half-maximal effect; % is scaled to controls: 0 for no effect and ±100 for the full control effect; nearly all actives have a fitted effect of over 40% in size
Target sequence (Q9NUW8 whole entry, looked up): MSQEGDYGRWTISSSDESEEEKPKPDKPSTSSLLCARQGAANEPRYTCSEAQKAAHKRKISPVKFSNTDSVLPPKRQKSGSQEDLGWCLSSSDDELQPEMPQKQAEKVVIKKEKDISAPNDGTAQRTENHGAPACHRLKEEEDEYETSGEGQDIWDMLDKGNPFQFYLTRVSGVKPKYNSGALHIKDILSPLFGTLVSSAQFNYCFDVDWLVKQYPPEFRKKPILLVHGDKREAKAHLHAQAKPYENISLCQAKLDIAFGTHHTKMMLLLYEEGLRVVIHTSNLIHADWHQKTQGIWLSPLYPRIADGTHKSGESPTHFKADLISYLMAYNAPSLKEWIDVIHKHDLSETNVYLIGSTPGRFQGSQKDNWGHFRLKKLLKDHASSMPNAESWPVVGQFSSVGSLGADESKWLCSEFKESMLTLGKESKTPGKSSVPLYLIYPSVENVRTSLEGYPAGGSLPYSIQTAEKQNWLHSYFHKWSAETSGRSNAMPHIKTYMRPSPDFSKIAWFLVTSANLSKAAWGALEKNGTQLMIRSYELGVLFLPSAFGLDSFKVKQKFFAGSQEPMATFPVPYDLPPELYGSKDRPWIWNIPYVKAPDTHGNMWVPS
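Recombinant human Tdp1 (E. coli-expressed, 1 nM final) preincubated with compounds 15 min at room temperature, then 5'-biotin/3'-phosphotyrosine-FITC DNA substrate (15 nM final) added for 5 min. AlphaScreen beads (10 ug/ml final) added 10 min; cleavage lowers signal.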
DT40 TDP1 CPT – DT40-hTDP1 cell growth loss with CPT | Potency, µM (top dose mostly 46.2 µM), for the others: top-dose activity change, negative = growth inhibition, usual class: inhibitors | 420,000 compounds, 12% hits | chicken DT40 Tdp1-/-;hTDP1 cells + 20 nM CPT, ATP luminescence, 48 h; also: potency is read from the fitted curve at half-maximal effect; % is scaled to controls: 0 for no effect and ±100 for the full control effect; nearly all actives have a fitted effect of over 55% in size
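Chicken DT40 Tdp1-/- cells stably complemented with human TDP1 were seeded at 400 cells/well in medium containing 20 nM camptothecin, exposed to pin-transferred compounds, and grown at 37 °C for at least 48 hr. Viability was read as ATP luminescence.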
The depositor's hits bear a star; i = inactive; ? = inconclusive; nt = no result given; [ ] = dose if it differs, or a comment. Unless noted, calls follow the shape of the dose curve; as a rule, active = well fitted curve in the direction sought with a large enough effect; inconclusive = small, poorly fitted or top-dose-only effect, or another doubt; inactive = no such curve, though single readings can be large; an effect the other way counts as inactive or inconclusive.

SMILES | HepG2 viability | IL1B secr inh | DT40 TDP1 no CPT | TGFb SMAD3 inh | TDP1 block | DT40 TDP1 CPT
CC(=O)/C(C=Nc1noc(C)c1Br)=C(\C)O | -3.2% | 0.0 | 6.3% | -0.1% | 2.7% | -5.9%
Cc1noc(C)c1-c1nc(NCc2cccs2)c2ccccc2n1 | nt | nt | 23.1µM* | nt | nt | ?
CCOc1ccc(NS(=O)(=O)c2cc(NC(=O)C3CC3)ccc2C)cc1Br | -27.3% | -71.0* | 20.6µM* | ? | 1.3% | ?
O=C(O)c1ccc2c(c1)N(Cc1ccccc1)C(=O)c1ccccc1S2 | 2.0% | 25.2 | 12.5% | -3.4% | 3.9% | 10.8%
COc1cc(/C=N/n2cnc3c(sc4nc(C)cc(C)c43)c2=O)ccc1O | 1.4% | nt | -19.4% | 2.0% | nt | 2.7%
Cc1ccc(Cn2c(C3CCCN3c3nc(-c4ccc(F)cc4)cs3)nc3cc(Cl)c(Cl)cc32)cc1 (stereo unspecified) | -18.7% | -7.1 | -25.4% | 7.0% | nt | 2.5%
COCCNC(=O)C1(C)Cc2c(-c3ccc4c(c3)OCO4)ccnc2O1 (stereo unspecified) | 1.5% | 27.7 | 8.2µM* | 2.3% | nt | 11.6µM*
Cc1ccc(Cn2c(C3CCCN3c3nc(C)cs3)nc3cc(C(=O)NCCCO)ccc32)cc1 (stereo unspecified) | -6.8% | -3.1 | 2.2% | ? | nt | -14.6%
O=C1NN=C(c2ccc(Br)cc2)CC1c1ccc(Cl)cc1 (stereo unspecified) | -12.5% | -84.7* | ? | -10.0% | 5.8% | ?
CSc1ccc(CNC(=O)CCn2c(=O)c3cccn3c3ccc(F)cc32)cc1 | -13.6% | nt | ? | -22.0% | 2.6% | ?
CCC1(CC)Cc2ccccc2C(=O)N1 | 0.9% | 5.6 | -0.6% | -0.6% | nt | 3.0%
CCc1ccc(OCC(=O)N/N=C/c2ccc(OS(=O)(=O)c3ccc(C)cc3)c(OC)c2)cc1 | -12.5% | -5.5 | 7.2% | -1.7% | 2.7% | -0.5%
CN(C)C(=O)OC1=C(c2ccccc2)Sc2ccccc2-n2cccc21 | nt | nt | ? | nt | 13.4% | ?
CC(=O)c1c(C)[nH]c(C(=O)COC(=O)c2cc(C)oc2C)c1C | -5.8% | ? | 2.59µM* | 1.8% | -12.1% | ?
CCc1nc2sc3ccccc3c(=O)c2c(=O)n1CCOC | -1.2% | -7.4 | ? | -13.1% | 7.8% | -28.7%
COc1ccc(-c2cc(=O)n(CCC#N)[nH]2)cc1 | -35.3% | 6.3 | 23.1µM* | 1.3% | 4.7% | ?
COc1cc2c(cc1OC)CN(C(=O)C1CCCN(C(=O)c3ccc(Cl)cc3)C1)CC2 (stereo unspecified) | -0.7% | 31.1 | ? | 3.1% | 4.5% | ?
Cc1cc(N/N=C/c2ccc(O)cc2O)nc(N2CCOCC2)n1 | -14.5% | -5.9 | -28.5% | 17.9% | 10.1% | -3.0%
COC(=O)c1cccc(NC(=O)Cc2nc(-c3ccccc3)sc2-c2ccc(C)cc2)c1 | -14.2% | 12.6 | 18.4µM* | -2.7% | 5.3% | ?
O=C(OCc1ccccc1)C1CCCN1C(=O)c1ccccc1[N+](=O)[O-] (stereo unspecified) | -1.3% | -63.0* | 16.4µM* | ? | -2.9% | 14.6µM*
O=C(NCc1cccs1)c1ccc2nc([C@@H]3O[C@H](CO)[C@H](O)[C@H](O)[C@H]3O)[nH]c2c1 | 1.2% | 50.6 | -3.7% | 2.5% | nt | 1.2%
Cc1cccc(N2CCN(c3ncnc4c3cnn4-c3ccc(Cl)cc3)CC2C)c1 (stereo unspecified) | 16.8% | nt | ? | 8.5% | 0.5% | ?
CC(C)CN1CCC(=O)N([C@H](COc2ccccc2)Cc2ccccc2)CC1 | -27.9% | -8.0 | 11.2µM* | ? | nt | 23.1µM*
Clc1ccccc1/C=N/Nc1cc(N2CCOCC2)ncn1 | -3.8% | -20.1 | 2.5% | 18.7% | nt | 22.1%
Cc1nn(CC(=O)Nc2ccc(OC(F)(F)F)cc2)c(=O)c2c(C)n(-c3ccc(Cl)cc3)nc12 | -23.7% | nt | ? | -5.7% | 0.0% | ?
SMILES | HepG2 viability | IL1B secr inh | DT40 TDP1 no CPT | TGFb SMAD3 inh | TDP1 block | DT40 TDP1 CPT
Cc1ccc2[nH]cc(/C=C/c3cc[n+](C)cc3)c2c1 | -18.1% | -7.3 | 2.59µM* | 60.3% | nt | 4.11µM*
O=C(Cn1ncc2c3ccccc3n(Cc3ccccc3F)c2c1=O)NCCN1CCOCC1 | -5.0% | 0.6 | ? | -3.5% | 1.6% | ?
COC(=O)c1c(N2C(=O)[C@H]3[C@@H](C2=O)[C@]2(C(=O)Nc4ccccc42)N2CCC[C@@H]32)sc(C)c1C | nt | nt | nt | nt | 8.1% | nt
CCN1CCN(Cc2ccc(NC(=O)c3ccc(C)c(NC(=O)c4ccno4)c3)cc2C(F)(F)F)CC1 | -50.8% | -65.1* | 6.51µM* | -0.3% | 3.5% | 13µM*
COC(=O)[C@H](CCSC)NC(=O)Cn1cc(C)c(=O)[nH]c1=O | -1.6% | 24.1 | -6.8% | 4.8% | nt | -4.8%
Cc1cc(/C=C2\NC(=O)NC2=O)c(C)n1-c1ccc(N2CCOCC2)cc1 | -48.9% | -6.4 | 20.6µM* | 0.0% | 9.4% | ?
Cc1cccc(N(C)c2nc3ccc(C(=O)c4ccccc4)cc3n3c(C)nnc23)c1 | -15.2% | nt | 20.6µM* | -19.6% | -2.8% | ?
C[C@H](CO)N1C[C@H](C)[C@@H](CN(C)Cc2ccc3c(c2)OCO3)Oc2cc(Br)ccc2S1(=O)=O | -101.5% | 27.4 | 7.31µM* | ? | nt | 20.6µM*
O=C(NCc1cccs1)c1csc([C@@H]2O[C@H](CO)[C@H](O)[C@H](O)[C@H]2O)n1 | 8.2% | 13.0 | 8.6% | 12.6% | nt | 3.5%
OC(CN1CCN(Cc2ccc3c(c2)OCO3)CC1)c1c[nH]c2ccccc12 (stereo unspecified) | -7.5% | ? | ? | -8.2% | 1.0% | 11.6µM*
Cc1cc[n+](CC(=O)c2ccc(F)cc2)cc1 | 3.0% | nt | -9.9% | 9.2% | nt | -1.1%
O=C1CC(c2cc(Br)ccc2F)c2cc3c(cc2N1)CCC3 (stereo unspecified) | 4.4% | 55.1 | 2.59µM* | -3.8% | -4.0% | 2.91µM*
O=C(NCc1cccnc1)C1CCN(Cc2cc3ccccc3n2Cc2cccc(Cl)c2)CC1 | -103.5% | nt | 18.4µM* | ? | 5.4% | ?
CC(CNC(=O)c1sc2ncccc2c1-n1cccc1)c1ccccc1 (stereo unspecified) | -31.5% | nt | 25.9µM* | -29.9% | 3.0% | ?
COc1ccc(N=Cc2c(O)c3ccccc3n2C(C)=O)cc1 | -17.3% | 0.0 | 20.6µM* | 5.9% | nt | ?
